Assay outcomes: PubChem BioAssay, several laboratories
HIF-2a block: HIF-2a inhibition. AID 624352. 786-0 RCC cells HIF-2a reporter, luciferase luminescence, overnight. 360,000 tested, 0.72% active. inhibition, % at 18.8 µM;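 active means inhibition of the luminescence signal of 40% or more relative to plate controls, in a single-dose primary screen at 18.75 µM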
KKLEB cytotox: counter-screen for CF NF-kB inhibitors: cytotoxicity. KKLEB CF airway cells viability, ATPlite luminescence, overnight; stronger effect = lower value; cells stimulated with P. aeruginosa culture filtrate. activity change (cytotoxicity), % at 5 µM. 360,000 tested, 0.36% active;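 active means corrected activity change at or below -50% at 5 µM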
Shn3 3UTR inh: inhibitors of Schnurri-3 3'UTR reporter in osteoblasts; Clone20 osteoblast Shn3 3'UTR firefly luciferase, 24 h; inhibition, % at 12.5 µM; 360,000 tested, 0.52% active; AID 588674;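 active means mean inhibition of at least 75% with every replicate also reaching 75%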;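 further: 0% = median of neutral control wells and 100% = pilot-screen positive control compound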
TRPM1 prom inh: inhibitors of MITF-driven TRPM1 promoter in melanoma cells. SK-MEL-5 TRPM1 promoter luciferase, 24 h. inhibition, % at 12.5 µM. 330,000 tested, 0.83% active. AID 488899;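 active means mean inhibition across replicates of 60% or more, whatever share of single replicates reaches that level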
Peg3 promoter: reduces Peg3 promoter-driven luciferase expression in HeLa. AID 588405. HeLa PEG-Prom luciferase reporter, luminescence, overnight. 360,000 tested, 1.7% active. inhibition, % at 20 µM;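 active means inhibition of at least 50% at 20 µM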
CF NFkB inh: inhibitors of cystic fibrosis induced NF-kB. KKLEB NF-kB-GFP reporter, PAF-induced, GFP fluorescence overnight. inhibition, % at 5 µM. 360,000 tested, 0.86% active. AID 588850;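 active means at least 50% inhibition at 5 µM, scaled per plate between neutral and stimulator controls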;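 further: PAF is a Pseudomonas aeruginosa culture filtrate used as stimulus; plate controls were PAF-stimulated DMSO wells for no effect and unstimulated DMSO wells for full effect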
CF NFkB inh conf: CF NF-kB inhibition confirmation, single concentration | KKLEB CF airway cells, PAF-induced NF-kB-GFP fluorescence, overnight | inhibition, % at 5 µM | shares compounds with CF NFkB inh | 1,300 tested, 64% active; in the data active means inhibition above about 40%;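 further: stimulus PAF is a Pseudomonas aeruginosa filtrate and not platelet activating factor; plate controls were DMSO wells with stimulus for no effect and unstimulated DMSO wells for full effect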
* marks the source's active call; other numbers are inactive results; . = no result given. Compounds with a hit are over-represented: about 2.8% of the library has one in this group of screens.

SMILES | HIF-2a block | KKLEB cytotox | Shn3 3UTR inh | TRPM1 prom inh | Peg3 promoter | CF NFkB inh | CF NFkB inh conf
COc1c(/C=N/Nc2ccc([N+](=O)[O-])cc2[N+](=O)[O-])c(C)nn1-c1ccccc1 | 3.9 | -38.2 | -12.1 | 21.0 | 16.2 | 59.9* | 41.0*
C=CCn1c(Oc2ccccc2F)nc2c1c(=O)n(C)c(=O)n2C | 21.7 | -15.7 | 8.0 | 4.9 | 9.9 | 57.2* | 63.7*
OC(c1ccccc1)c1ncc(-c2ccccc2Cl)[nH]1 (stereo not given) | -206.0 | -8.5 | -165.2 | . | -221.8 | 7.4 | .
CSc1cccc(NC(=O)NNC(=O)C2CCN(S(=O)(=O)N(C)C)CC2)c1 | 12.0 | -4.4 | -6.6 | 1.2 | -3.8 | 8.4 | .
O=C(Nc1nc(-c2ccc(S(=O)(=O)N3CCOCC3)cc2)cs1)c1ccccc1 | -11.3 | -1.0 | 31.9 | 20.3 | 27.4 | 5.4 | .
COc1ccc(SN=C2C(C)=CC(=O)C=C2C)cc1 | -2.3 | -4.8 | 13.7 | 16.3 | 8.9 | 11.4 | .
O=C1c2ccccc2-c2nnc(-c3ccccc3)cc21 | -76.8 | -12.2 | 9.1 | -0.4 | -31.9 | -1.6 | .
CCOc1ccc(CCN2C(=S)N([C@@H](CC(C)C)CN3CCCC3CN3C(=S)NC[C@@H]3CC(C)C)C[C@@H]2Cc2ccc(O)cc2)cc1 (stereo not given in full) | -19.6 | -8.7 | 17.7 | 9.2 | 9.7 | 52.6* | 62.5*
CCCn1c(NC(=O)CCS(=O)(=O)c2ccc(C)cc2)nc2ccccc21 | 0.6 | -13.5 | 21.4 | 6.8 | 21.1 | 11.4 | .
O=C(C[C@@H]1C/C=C\C[C@@H](Cc2ccc(F)cc2)C(=O)OC[C@@H]2CCCN2C1=O)NCCO | -1.0 | 12.8 | -5.8 | -2.3 | -4.3 | -9.4 | .
CCC(=NCCc1c(C)[nH]c2ccc(C)cc12)C1=C(O)CC(c2ccccc2)CC1=O (stereo not given) | 28.5 | -20.5 | 12.1 | 22.3 | 21.6 | 57.3* | 77.7*
O=C(NC(=S)Nc1cccc2[nH]ncc12)c1ccccc1 | -221.8 | 8.6 | -53.1 | -62.0 | -214.7 | 62.0* | 20.8
COc1ccccc1C(=O)Nc1ccccc1SC(=O)c1ccccc1OC | -98.4 | 2.1 | -47.4 | -8.1 | -92.7 | 51.3* | 39.3
CCOC(=O)C1=C(C)OC(=Cc2ccccc2)C1=O | -4.5 | 2.2 | -1.0 | . | -4.0 | -3.6 | .
Cc1ccc(Cc2c(-c3ccc(F)cc3)nc3c(C)cc(Br)cn23)cc1 | -38.9 | -30.5 | 0.7 | . | 54.8* | 59.0* | 15.9
CC1(NC(=O)c2cc(Cl)nc3ccccc23)CCS(=O)(=O)C1 (stereo not given) | 3.3 | 18.6 | -5.1 | -5.3 | 11.3 | -4.4 | .
Cc1ccnc(NC(=O)CSc2cc(=O)n(C)c3ccccc23)c1 | -263.9 | -25.5 | 8.6 | -1.9 | 69.7* | 88.0* | 52.3*
O=S(=O)(N/N=C\c1c(F)cccc1Cl)c1ccc(Cl)cc1 | 19.6 | 11.5 | -9.0 | 8.0 | 3.5 | -13.8 | .
C[C@H](NC(=O)c1nc[nH]c1C(=O)N(C)CCO)c1ccccc1 | 7.7 | -27.4 | -6.2 | . | 5.9 | 0.2 | .
Nc1nc(-c2ccccc2)nc(-c2ccccc2O)n1 | -194.6 | -13.9 | -32.1 | 6.0 | 0.7 | 56.6* | -38.4
CC(Oc1ccc(Br)cc1)C(=O)N(C)CC(=O)Nc1ccc(N2CCOCC2)cc1 (stereo not given) | 9.3 | -8.6 | 6.4 | 4.2 | 12.9 | 20.4 | .
Cc1ccc2oc(C(=O)Nc3cc(C)on3)c(C)c2c1 | -174.0 | -35.2 | -121.3 | -23.7 | -184.3 | -30.5 | .
Cc1nn(-c2cccc(Cl)c2)c2nc(C(F)(F)F)[nH]c(=O)c12 | -0.9 | -1.1 | -15.5 | 5.8 | 41.7 | 53.7* | 44.1*
O=[N+]([O-])c1ccc2ncnc(N3CCN(Cc4ccc5c(c4)OCO5)CC3)c2c1 | 11.1 | 10.4 | 84.9 | 5.2 | 11.7 | 68.5* | 84.8*
CC1CCC(NC(=O)Cn2c(=O)oc3ccccc32)CC1 (stereo not given) | -13.7 | 11.0 | -8.4 | -6.7 | -41.1 | -9.1 | .
CCOc1ccccc1N1CCN(C(=O)c2cc(-c3cc(OC)ccc3OC)nc3ccccc23)CC1 | 11.7 | -6.4 | 5.9 | -5.1 | 44.3 | 64.8* | 63.4*
CCCc1nnc(NC(=O)c2nc(S(=O)(=O)Cc3ccc(C)cc3)ncc2Cl)s1 | -0.9 | -32.9 | 91.3* | 69.2* | 102.8* | 90.5* | 91.2*
Nc1cccc2c1C(=O)N(C(=O)/C=C/c1cccc(F)c1)C2=O | 14.2 | -9.3 | -13.6 | 35.1 | 79.9* | 52.2* | -10.6
